A selection: hits, their analogues and other compounds. The true share with any hit is near 3.2%.
Cardio protect: cardioprotection against H2O2-induced cell death, primary screen, uHTS, H9c2 cells, ATPLite luminescence | H9c2 cardiomyocytes, H2O2 injury protection, 2 h | protection from H2O2 cell death, % at 20 µM | AID 588492, 2011 | 0.63% of 360,000 active;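 active means compounds giving at least 50% protection of heart cells from peroxide-induced death in the single-dose screen, raw or plate-pattern-corrected value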;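 further: 0% = DMSO wells with peroxide and 100% = DMSO wells without peroxide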
FAS TE block: FAS thioesterase domain inhibitors, primary screen, biochemical, fluorescence intensity, uHTS; Fatty acid synthase (Homo sapiens), P49327; 0.67% of 360,000 active; recombinant FAS-TE, OMFH fluorogenic substrate, fluorescence endpoint; inhibition, % at 15 µM; AID 602261, 2012;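 active means compounds whose normalised, plate-corrected inhibition of enzyme fluorescence in the single-dose primary screen is 50% or more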;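 further: 0% = DMSO with enzyme and 100% = substrate without enzyme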
CRFBP-R2 agonist: agonists of CRF-BP/CRF-R2 complex, primary screen, cell-based, HEK293, calcium dye fluorescence, uHTS; calcium dye fluorescence (FLIPR); percent of saturating CRF peptide response; activation, % at 13.2 µM; 0.46% of 350,000 active;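 active means activation of at least 50%, plus an integration ratio under a set limit after plate pattern correction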;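 further: plate controls were neutral control wells without compound for no effect and CRF at EC100 for full effect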
CRFR2-BP antag: antagonists of CRF-BP/CRF-R2 complex, primary screen, cell-based, HEK293, calcium dye fluorescence, uHTS | CRF-induced calcium fluorescence | 0.59% of 350,000 active | AID 588475, 2011 | inhibition, % at 11.8 µM;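 active means inhibition of the ligand-induced calcium signal above about 50% at the single tested concentration, limit read from the data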
PfGluPho inh: PfG6PD enzyme inhibitors, primary screen, biochemical, fluorescence intensity, uHTS; PfGluPho enzyme, NADPH resazurin-diaphorase fluorescence; 0.78% of 350,000 active; inhibition, % at 20 µM; AID 504690, 2011;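 active means inhibition reaching at least a set limit at 20 µM in the primary screen, cut at about 59% in these data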;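 further: 0% = DMSO wells with substrate and 100% = DMSO wells lacking glucose-6-phosphate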
aDG glyco up: activators of alpha-DG glycosylation, primary screen, uHTS, Pro5-aDG cells, AlphaScreen. activation, % at 10 µM. 0.22% of 360,000 active. alpha-DG glycosylation AlphaScreen (IIH6); 0% Pro5, 100% B10-LARGE cell signal. AID 624168, 2012;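 active means activation of at least 8% versus controls, or a plate z-score of at least 8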;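 further: Pro5 are CHO cells carrying HIG-tagged alpha-DG that lacks glycosylation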
The depositor's hits bear a star; / = no result given.

SMILES	Cardio protect	FAS TE block	CRFBP-R2 agonist	CRFR2-BP antag	PfGluPho inh	aDG glyco up
CCOC(=O)C1=C(COC(=O)c2ccc([N+](=O)[O-])o2)NC(=O)NC1C (stereo unspecified)	60.7*	-0.3	0.1	7.0	4.3	-0.2
O=C(N/N=C\c1cccc(Cl)c1)c1ccc(Cn2cc(Br)c([N+](=O)[O-])n2)o1	5.8	37.9	-0.5	18.6	51.0	0.5
Cc1nc(N2CCc3ccccc3C2)[nH]c(=O)c1Cc1ccccc1	-17.8	-1.5	-5.6	-55.6	-13.2	-0.1
COc1cccc(NC(=O)Nc2nc(SC)ns2)c1	-13.1	-2.7	7.8	10.9	-3.6	-0.1
O=C(c1ccc(O)cc1)c1ccc(O)cc1O	0.0	-5.7	-1.2	-9.2	-25.6	-0.3
C=C(C)Cn1c(SCC(=O)N/N=C/c2c(O)ccc3ccccc23)nc2ccccc2c1=O	69.3*	36.1	11.8	14.6	3.3	0.4
CC(C)NC(=O)CC(=O)NN=C1CCCCC1	-6.1	-8.4	0.6	-2.9	-9.4	-0.5
O=C(COC(=O)C1CCN(c2ccc(C(F)(F)F)cn2)CC1)Nc1cc(F)ccc1F	-8.2	28.5	3.0	-2.5	20.1	0.0
Cc1cc(SCC(=O)N/N=C/c2ccc(O)c(O)c2)c(C)cc1Br	53.7*	4.6	-0.6	0.4	-10.3	0.1
CC1(C)CC(=O)c2c(O)c(-c3ccccc3)c(=O)n(-c3ccccc3)c2C1	1.0	-7.3	-0.4	7.3	-12.2	-0.2
Cc1ccc2c(c1)C(C)CC(C)(C)N2C(=O)CN1CCN(C)CC1 (stereo unspecified)	9.2	-2.6	-2.9	68.0*	-9.1	0.4
Cc1ccsc1/C=N\NC(=O)CCc1c(C)n[nH]c1C	-3.7	-2.9	4.5	52.1*	-8.5	-0.2
O=C(Nc1cccnc1)c1sc(Nc2ccccc2)nc1-c1ccccc1	65.3*	6.5	5.9	-84.0	32.1	0.2
Cc1ccc([N+](=O)[O-])cc1NC(=O)c1ccccc1	-3.1	15.6	0.9	-7.5	-13.5	0.0
COc1ccc(-c2cc3nc(C4CCN(C(=O)OC(C)(C)C)CC4)c(C(=O)O)cn3n2)cc1	8.0	2.2	-3.1	52.0*	-33.4	-0.1
CN(C)/C=C1\C=C2C(=O)c3ccccc3N2C1=O	27.1	-151.8	216.7*	-219.8	15.3	0.0
O=c1[nH]c(SCc2nc3c(cnn3-c3ccccc3)c(=O)[nH]2)nc2ccccc12	52.7*	-11.8	-2.0	-11.1	23.0	-0.3
CCOC(=O)c1c2c3c(c(Cl)ccc3[nH]c1=O)C(=O)c1ccccc1-2	60.2*	40.2	4.7	-116.4	39.1	0.9
O=C(COC(=O)COc1ccc(Cl)cc1Br)NCc1cccs1	-3.2	-3.1	-1.4	52.8*	-14.2	-0.1
CCN(CC)S(=O)(=O)c1ccc2c(c1)c(=O)c(C(=O)NCc1ccco1)cn2C	-2.7	6.8	0.0	-1.4	-7.9	0.4
O=C1OCCN1C(=O)[C@H]1[C@H](c2ccccc2)C(c2ccccc2)=NN1c1ccccc1	12.0	25.5	1.9	1.5	20.4	-0.1
COc1cccc(C(=O)Oc2ccc(/C=N/NC(=O)c3ccncc3)cc2OC)c1	18.2	1.6	-0.6	-16.9	3.2	-0.2
CC(=O)N1CC=CC1(CC(C)C)C(=O)NCCN1CCOCC1 (stereo unspecified)	10.7	-3.6	0.1	5.7	-3.0	-0.1
O=C(COC(=O)Cc1n[nH]c(=O)c2ccccc12)Nc1ccc(Cl)cn1	87.7*	0.5	2.4	-6.8	-2.0	-0.1
Cc1cccc(N2CCN(C(=O)c3cc(S(=O)(=O)N4CCOCC4)cn3C)CC2C)c1 (stereo unspecified)	-1.9	-1.5	-1.8	6.4	-20.7	-0.2

Screening results: PubChem BioAssay, Sanford-Burnham Center for Chemical Genomics
